The values that follow come from ChEMBL document CHEMBL4513216, “Probing the Open Global Health Chemical Diversity Library for Multistage-Active Starting Points for Next-Generation Antimalarials” (ACS Infect Dis, 2020).

The structures appear in SMILES notation. In all, about 65,000 compounds went through this assay and about 2,100 (3.2%) showed an effect of 50% or more. The median lay at about -52%. This is one part of a sample in which strong results are shown more often than they occur.

In the assay the test system is Plasmodium falciparum. As to the kind of experiment: Screen against P. falciparum Asexual Blood Stage (ABS), at 5uM. Conditions: tested at 5 uM. In kind it is functional, Dd2.
With `O=C1[C@@H]2CC[C@@H](CN(c3ncnc4ccsc34)C2)N1CC1CC1`, the INHIBITION is on record as -85.4%.
Take `CCCc1cc(C(=O)NC(COC)c2ccnn2C)no1` (centres undefined): the INHIBITION is 4.52%.
In the case of `O[C@H]1CCCC[C@@H]1N1CCN(CCCc2ccc3c(c2)OCO3)CC1`, the INHIBITION is recorded as 28.7%.
To `Cc1ccc(S(=O)(=O)N2CCN(C)c3ccncc32)cc1F` belongs 61.6%; to `CN(C)c1nc2c(c(N3CCc4ccccc4C3)n1)CCNC2`, 31.4%; to `CCN(C(=O)CN1CCCN(c2nc(C)ns2)CC1)C1CC1`, -126%.
With `O=C(c1ccccn1)N1CCC2(COc3ncccc3S(=O)(=O)N2)C1` (centres undefined), the INHIBITION is -69.3%.
For the molecule `Cc1cc(NCCNS(=O)(=O)c2cn(C)nc2C)c2ccccc2n1`, the INHIBITION is reported as 3.35%.
Turning to `CNC(=O)c1cc2c(nc1NCC(C)C)CCN(c1ncccn1)CC2`, the INHIBITION was -98.4%.
`O=C(CCN1CCCO1)N1CC[C@@H](c2ccc3ccccc3c2)[C@H](O)C1`: the INHIBITION is on record as 15.7%.
To `O=S(=O)(N1CCCC1)N1CC[C@H](c2ccccc2)[C@H]2NCCCC[C@H]21` belongs 48.5%; to `CNS(=O)(=O)c1cccc(C(C)NCc2ccncc2)c1` (centres undefined), -51.1%; to `CC(C)Oc1ncnc2c1CCN(Cc1ccoc1)CC2`, 31.6%.
As for `Clc1cccc(C(CNCc2cccnc2)N2CCOCC2)c1` (centres undefined), the INHIBITION turned out to be 56.9%.
For `CS(=O)(=O)NCCCN1CCCC1c1ccsc1` (centres undefined), the INHIBITION is -73.1%.
Turning to `CC(C)CCN1Cc2c(C(=O)N3CCCC3)nn(C)c2C1`, the INHIBITION is -58.9%.
`CCOc1ccc(N(C)Cc2nc(C)c(C)o2)cc1`: the INHIBITION is given as 43.9%.
To `CCCn1ccnc1-c1nccn1CCn1cnnc1` belongs -36%; to `CC(C)Oc1ccc(CN2CCC(c3n[nH]c4ncccc34)CC2)cc1`, -69.9%.
Under `CC(C)CNC(=O)C1(Cc2ccccc2-c2ccccc2)CCNC1` (centres undefined) stands 52%; under `c1cnn(Cc2cnc3n2CCN(CC2CCCCC2)C3)c1`, 4.97%.
Turning to `CCc1nc(CN2CCN(C(=O)C3(C#N)CCCC3)CC2)cs1`, the INHIBITION came to -79.7%.
Under `Cc1nc(C(=O)N(C)CC2CCCO2)nn1-c1ccccc1C(C)C` (centres undefined) stands -143%; under `CN(C)[C@@H]1CCN(C(=O)c2cccn2C)[C@H]1Cc1cnn(C)c1`, -109%; under `CC(Nc1cnn(C)c(=O)c1Cl)c1ccc(F)cc1` (centres undefined), -75.2%.
As to `Cc1cc(C(=O)NCc2ccc(N3CCN(C)CC3)nc2)c(C)s1`, the INHIBITION is on record as -56.2%.
Turning to `O=C(C1=CCCC1)N1CCO[C@H]2[C@@H](Oc3ccccn3)CC[C@@H]21`, the INHIBITION turned out to be -51.5%.
Under `Cc1ccc(-c2cc(C(=O)NCCCc3csc(N)n3)[nH]n2)o1` stands 22%; under `CCn1cc(NC(=O)C2CCN(Cc3nc(C(C)C)no3)CC2)cn1`, -86%.
Under `CC(C)C(=O)N1CCC([C@@H]2C[C@H](C(F)F)n3ncnc3N2)CC1` stands 12.2%; under `c1ccc(CN2CCC3(CC2)CN(c2ccccn2)CCO3)nc1`, -67.1%; under `N#Cc1cn(C2CC2)c(=O)n(CC(O)c2ccccc2F)c1=O` (centres undefined), -128%.
Under `Cc1cc(C)c(C(=O)NC(CN2CCCC2)c2ccccc2)c(=O)[nH]1` (centres undefined) stands -88.9%; under `CCN(CC)CC1CN(CCc2ccccc2)Cc2nccn2C1` (centres undefined), 58.7%.
For the molecule `CC(=O)N1[C@H](CN(C)C)C[C@@H]2CN(C(=O)c3occc3C)CC[C@@H]21`, the INHIBITION stood at 55.3%.
To `CN(C)c1ncc(I)c(C2CCCCN2C)n1` (centres undefined) belongs 57.8%; to `COc1ccccc1CC1CCCN(CC(=O)NC2CC2)C1` (centres undefined), 16.1%; to `CN1CCC(Oc2ccc(-n3ccnc3-c3ccncc3)cc2)CC1`, -17%.
With `C=Cn1cc(CN2CCC(c3ncc(Cl)cc3S(C)(=O)=O)CC2)c(C)n1`, the INHIBITION is 14.8%.
On to `CN(CCc1ccccc1)C1CCCN(Cc2nccn2C)C1` (centres undefined), for which the INHIBITION is recorded as 22.1%.
For `NC(=O)NC(=O)CCN1CCCC1c1cccc2c1OCCO2` (centres undefined), the INHIBITION is reported as 24.8%.
Under `COCCN1CCN(Cc2cnc(C(C)C)nc2)CC1` stands -72.3%; under `Cc1nc(-c2ccc(Cl)cc2)n(CC(=O)NC(C)C)c(=O)c1CCO`, -186%.
Under `CC1(C)CC(N(Cc2cccnc2)Cc2cccnc2)CC(C)(C)N1` stands -5.22%; under `CCc1[nH]c2c(CNC(=O)C3CCN(C)C3)cc(C)cc2c1C` (centres undefined), -5.66%.
Consider `CCC1CN(Cc2c(O)ccc3oc4c(c23)CCCC4)CCO1` (centres undefined), for which the INHIBITION amounted to 60%.
Consider `Fc1cccc(F)c1Cn1c(C2CCCNC2)cc2cccnc21` (centres undefined), for which the INHIBITION amounted to 66.1%.
To `Nc1ncc(-c2ccc(Cl)cc2)c(C2CCCNC2)n1` (centres undefined) belongs 48.9%; to `O=C(CCN1CCOC(C(F)(F)F)C1)NCc1cccc(Cl)c1` (centres undefined), -53.515%.
With `CCc1c(C)sc2c1c(N)nc(=O)n2CCCN(C)C`, the INHIBITION is recorded as -147%.
Under `COc1cc(C(=O)NS(=O)(=O)c2cncc(Br)c2)ccc1C` stands -28.1%; under `CCN1C(=O)CCCC12CCCN(C(=O)c1ccncc1F)C2` (centres undefined), -46.7%.
Under `COCCN1CCN(Cc2csc(-c3cnn(C)c3)n2)CC1` stands -30.6%.
To `CO[C@H]1CCN(Cc2ccoc2)C[C@@H]1Cc1ccccc1` belongs 67.3%.
On to `CCc1ccc(S(=O)(=O)N2Cc3c(CN(C)C)nn(C)c3C2)cc1`, for which the INHIBITION was determined as 63.9%.
To `CC(C)Nc1ncc(-c2csc(NC(=O)C[C@H]3COCCN3)n2)cn1` belongs -130%; to `CCC[C@H]1CN(S(=O)(=O)c2cc(C)ccc2C)C[C@@H]1N`, 68.6%; to `CS(=O)(=O)N1CC2(CCN(C(=O)c3ccncc3)CC2)c2ccccc21`, -67.5%.
To `CCc1nc(CCNC(=O)Nc2ccc(C(=O)NC)cc2)cs1` belongs -114%; to `CC(=O)N1CCN(CCNS(=O)(=O)c2cccc(F)c2)CC1`, -72.6%.
To `COc1ccc(OCc2sc(C3(O)CCCNCC3)nc2C)cc1` (centres undefined) belongs 14.8%; to `O=S(=O)(Cc1c(F)cccc1Cl)NCCCN1CCCCCC1`, 50.1%; to `CC(NCc1ccc(F)cc1)c1ccc(S(C)(=O)=O)cc1` (centres undefined), -28.9%.
Turning to `O=C(C1CCOC1)N1CC2(CCN(c3ccccc3)C2)C1` (centres undefined), the INHIBITION is reported as -3.52%.
Under `COc1ccccc1N1CCN(C(=O)c2ccnc(N(C)C)c2)CC1` stands 41.8%; under `COCC1CC2(CCN(Cc3nccs3)CC2)CN1Cc1ccccn1` (centres undefined), 1.23%.
On to `c1ccc(N2CCC(NCc3cccc4cn[nH]c34)C2)cc1` (centres undefined), for which the INHIBITION is given as -37.2%.
Turning to `Cc1cc(CN(C)Cc2ccccc2N2CCCCC2)n[nH]1`, the INHIBITION worked out at 67.5%.
To `CCc1cccc(N2CCC(NC(=O)c3ccoc3C)CC2)c1` belongs -16.9%.
